# Reference: PubChem BioAssay (EPA / NIEHS)
# Where “and” joins values, the source holds several entries; their conditions need not be identical. Equal entries are not always repeated. Records with an inconclusive call do not appear. Calls of active or inactive are those of the source. Rule for the calls, unless noted: active = hit-call score of the fitted dose curve at least 0.9, where 1 is the maximum; inactive = score below 0.9.
# Key:
# [1] = target: Retinoic acid receptor RXR-alpha (Homo sapiens) (UniProt P19793); experiment: ATG_RXRa_TRANS: Attagene TRANS-FACTORIAL HepG2 Assay for human Retinoid X Receptor alpha (RXRa) (AID 2283012; active = hit-call score of the fitted dose curve at least 0.9, where 1 is the maximum)
# Sequence of Retinoic acid receptor RXR-alpha (Homo sapiens) (P19793 whole entry, looked up, the tested form may be a part): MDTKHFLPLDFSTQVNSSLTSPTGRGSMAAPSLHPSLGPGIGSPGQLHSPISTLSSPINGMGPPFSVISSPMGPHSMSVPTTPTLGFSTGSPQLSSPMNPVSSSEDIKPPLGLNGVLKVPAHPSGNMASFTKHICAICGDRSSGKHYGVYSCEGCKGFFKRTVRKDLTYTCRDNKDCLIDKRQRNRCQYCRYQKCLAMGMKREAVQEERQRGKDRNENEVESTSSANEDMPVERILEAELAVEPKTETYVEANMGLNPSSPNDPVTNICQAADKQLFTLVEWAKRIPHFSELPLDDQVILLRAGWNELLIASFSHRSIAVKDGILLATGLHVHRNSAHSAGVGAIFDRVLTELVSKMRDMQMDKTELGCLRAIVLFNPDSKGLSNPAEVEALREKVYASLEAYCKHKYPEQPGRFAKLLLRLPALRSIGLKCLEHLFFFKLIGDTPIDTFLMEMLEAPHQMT
# Procedure, shortened: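 Chimeric NR-GAL4 trans-activation in HepG2, 24 h treatment; reporter transcripts quantified by fluorescence on capillary electrophoresis, analysed for upward change from DMSO.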
# [2] = target: human Retinoid X Receptor beta (RXRb), RXRB (gene 6257) (UniProt P28702); experiment: ATG_RXRb_TRANS: Attagene TRANS-FACTORIAL HepG2 Assay for human Retinoid X Receptor beta (RXRb) (AID 2283013; active = hit-call score of the fitted dose curve at least 0.9, where 1 is the maximum)
# Sequence of human Retinoid X Receptor beta (RXRb), RXRB (gene 6257) (P28702 whole entry, looked up, the tested form may be a part): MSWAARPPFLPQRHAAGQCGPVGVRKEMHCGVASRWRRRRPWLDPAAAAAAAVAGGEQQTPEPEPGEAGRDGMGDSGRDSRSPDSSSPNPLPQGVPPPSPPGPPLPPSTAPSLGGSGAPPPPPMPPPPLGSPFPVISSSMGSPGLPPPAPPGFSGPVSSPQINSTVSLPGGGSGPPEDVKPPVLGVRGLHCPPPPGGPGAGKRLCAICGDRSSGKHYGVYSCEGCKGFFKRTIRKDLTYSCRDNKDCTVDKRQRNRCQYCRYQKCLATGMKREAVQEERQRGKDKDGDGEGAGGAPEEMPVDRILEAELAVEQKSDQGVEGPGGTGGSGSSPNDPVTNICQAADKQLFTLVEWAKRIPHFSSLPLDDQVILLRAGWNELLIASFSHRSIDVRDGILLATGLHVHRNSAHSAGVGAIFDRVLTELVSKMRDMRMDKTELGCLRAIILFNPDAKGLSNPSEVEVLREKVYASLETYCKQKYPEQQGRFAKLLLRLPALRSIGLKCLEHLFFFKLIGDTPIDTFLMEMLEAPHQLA
# Procedure, shortened: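 After a 24 h incubation with test chemical, transfected HepG2 cells carrying NR-Gal4 fusions and GAL4-UAS reporter transcription units yield RNA whose reporter cDNA is FAM-labelled, HpaI-cut and sized by capillary electrophoresis; increases over DMSO are scored.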
# [3] = target: human Thyroid Receptor alpha (THRa1), THRA (gene 7067) (UniProt P10827); experiment: ATG_THRa1_TRANS: Attagene TRANS-FACTORIAL HepG2 Assay for human Thyroid Receptor alpha (THRa1) (AID 2283014; active = hit-call score of the fitted dose curve at least 0.9, where 1 is the maximum)
# Sequence of human Thyroid Receptor alpha (THRa1), THRA (gene 7067) (P10827 whole entry, looked up, the tested form may be a part): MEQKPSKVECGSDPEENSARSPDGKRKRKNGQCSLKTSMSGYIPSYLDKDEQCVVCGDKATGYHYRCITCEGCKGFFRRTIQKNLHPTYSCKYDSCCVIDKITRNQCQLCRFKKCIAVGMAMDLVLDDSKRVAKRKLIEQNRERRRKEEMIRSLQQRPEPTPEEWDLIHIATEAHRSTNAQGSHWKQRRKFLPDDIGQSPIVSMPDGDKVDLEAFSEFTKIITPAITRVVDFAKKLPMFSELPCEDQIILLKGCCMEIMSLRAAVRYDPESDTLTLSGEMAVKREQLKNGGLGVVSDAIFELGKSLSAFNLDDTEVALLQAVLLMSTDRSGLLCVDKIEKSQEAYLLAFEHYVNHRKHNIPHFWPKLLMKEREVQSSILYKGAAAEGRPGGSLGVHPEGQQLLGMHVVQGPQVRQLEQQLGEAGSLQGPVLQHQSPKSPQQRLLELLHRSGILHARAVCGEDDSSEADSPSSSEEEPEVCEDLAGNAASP
# Procedure, shortened: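 HepG2 cells transiently transfected with chimeric NR-Gal4 and GAL4-UAS reporter units, dosed 24 h. Reporter mRNA quantified by RT-PCR, fluorescent labeling, HpaI digestion and capillary electrophoresis; gain-of-signal fit versus DMSO.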
# [4] = read-out: Interleukin-1 alpha (IL1a), IL1A (gene 3552); experiment: BSK_BE3C_IL1a: BioMAP Diversity Plus: BE3C Assay for Interleukin-1 alpha (IL1a) Biomarker Activity (AID 2283016); details: primary human bronchial epithelial cells; actives raise or lower the signal
# Procedure, shortened: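 Measured in human lung primary bronchial epithelial cells: IL-1a by ELISA at 24 h after dosing, with bidirectional fitting against DMSO.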
# [5] = read-out: Monocyte Chemoattractant Protein-1 (MCP1), CCL2 (gene 6347); experiment: BSK_3C_MCP1: BioMAP Diversity Plus: 3C Assay for Monocyte Chemoattractant Protein-1 (MCP1) Biomarker Activity (AID 2283017); details: primary human endothelial cells (HUVEC); actives raise or lower the signal
# Procedure, shortened: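 Human umbilical vein endothelial cells (3C system) exposed to chemicals for 24 h; MCP-1 quantified by ELISA against the DMSO baseline with bidirectional fitting, and parallel SRB staining used to assess cytotoxicity.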
# [6] = read-out: Monocyte Chemoattractant Protein-1 (MCP1), CCL2 (gene 6347); experiment: BSK_4H_MCP1: BioMAP Diversity Plus: 4H Assay for Monocyte Chemoattractant Protein-1 (MCP1) Biomarker Activity (AID 2283018); details: primary human endothelial cells (HUVEC); actives raise or lower the signal
# Procedure, shortened: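 Primary human umbilical vein endothelium is exposed to chemical for 24 h before MCP-1 is assayed by ELISA. Concentration-response fitted bidirectionally relative to DMSO.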
# [7] = read-out: E-selectin (Homo sapiens) (UniProt P16581); experiment: BSK_3C_Eselectin: BioMAP Diversity Plus: 3C Assay for Eselectin Biomarker Activity (AID 2283015); details: primary human endothelial cells (HUVEC); actives raise or lower the signal;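 for outcome: cell surface E-selectin protein quantified by ELISA 24 h after dosing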
# Procedure, shortened: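 Primary human umbilical vein endothelial cells (3C system), read 24 h after compound addition; E-selectin measured by ELISA. Bidirectional curve fitting against DMSO baseline; cytotoxicity by parallel SRB total-protein staining.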
# [8] = target: human RAR-related Orphan Receptor gamma (RORg), RORC (gene 6097) (UniProt P51449); experiment: ATG_RORg_TRANS: Attagene TRANS-FACTORIAL HepG2 Assay for human RAR-related Orphan Receptor gamma (RORg) (AID 2283011; active = hit-call score of the fitted dose curve at least 0.9, where 1 is the maximum)
# Sequence of human RAR-related Orphan Receptor gamma (RORg), RORC (gene 6097) (P51449 whole entry, looked up, the tested form may be a part): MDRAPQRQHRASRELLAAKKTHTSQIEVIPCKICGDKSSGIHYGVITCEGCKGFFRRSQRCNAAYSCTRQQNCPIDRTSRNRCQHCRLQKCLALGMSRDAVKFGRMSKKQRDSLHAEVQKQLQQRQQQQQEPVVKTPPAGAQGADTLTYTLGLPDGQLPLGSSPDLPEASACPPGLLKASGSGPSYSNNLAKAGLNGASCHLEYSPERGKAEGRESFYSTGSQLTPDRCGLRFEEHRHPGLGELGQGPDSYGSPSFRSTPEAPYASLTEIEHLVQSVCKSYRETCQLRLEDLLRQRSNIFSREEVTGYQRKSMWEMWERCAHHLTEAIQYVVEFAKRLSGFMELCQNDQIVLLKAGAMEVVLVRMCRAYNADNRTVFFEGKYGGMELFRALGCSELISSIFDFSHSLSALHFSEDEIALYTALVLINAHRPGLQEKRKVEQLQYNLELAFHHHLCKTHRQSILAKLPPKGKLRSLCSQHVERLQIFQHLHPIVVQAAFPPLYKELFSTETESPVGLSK
# Procedure, shortened: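 HepG2 cells transiently transfected with GAL4-UAS reporter units and chimeric RORg-Gal4 construct; after 24 h chemical exposure, reporter mRNA measured by RT-PCR with fluorescent capillary electrophoresis, gain of signal fitted against DMSO.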
# [9] = read-out: Human Leukocyte Antigen - DR isotype (HLADR), HLA-DRA (gene 3122); experiment: BSK_3C_HLADR: BioMAP Diversity Plus: 3C Assay for Human Leukocyte Antigen - DR isotype (HLADR) Biomarker Activity (AID 2283019); details: primary human endothelial cells (HUVEC); actives raise or lower the signal;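 note: ELISA of cell-surface HLA-DR on HUVEC 24 h after dosing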
# Procedure, shortened: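 HUVEC monoculture, HLA-DR measured by ELISA 24 h after chemical dosing. Fitted bidirectionally against DMSO baseline; parallel SRB staining assessed cytotoxicity, with 3C proliferation read by SRB at 48 h.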
# Sequence of E-selectin (Homo sapiens) (P16581 whole entry, looked up): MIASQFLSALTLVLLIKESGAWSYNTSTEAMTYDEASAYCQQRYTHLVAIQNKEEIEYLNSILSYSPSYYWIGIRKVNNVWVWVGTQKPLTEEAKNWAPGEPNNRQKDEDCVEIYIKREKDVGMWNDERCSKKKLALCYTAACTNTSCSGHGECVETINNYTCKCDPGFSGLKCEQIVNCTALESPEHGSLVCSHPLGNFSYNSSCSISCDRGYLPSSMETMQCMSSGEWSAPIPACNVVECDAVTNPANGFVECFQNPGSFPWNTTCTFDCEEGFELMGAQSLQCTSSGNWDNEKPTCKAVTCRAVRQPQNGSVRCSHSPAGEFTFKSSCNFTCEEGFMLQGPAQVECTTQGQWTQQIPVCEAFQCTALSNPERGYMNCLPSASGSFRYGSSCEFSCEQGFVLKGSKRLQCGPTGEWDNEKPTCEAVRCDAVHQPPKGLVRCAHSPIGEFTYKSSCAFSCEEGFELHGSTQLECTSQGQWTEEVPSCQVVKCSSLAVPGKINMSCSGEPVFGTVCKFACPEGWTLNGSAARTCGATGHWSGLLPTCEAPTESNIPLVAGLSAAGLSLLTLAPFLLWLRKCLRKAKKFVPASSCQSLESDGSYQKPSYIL
smiles,measurement,setting,value
CC(C)(C)c1cc(Cc2cc(C(C)(C)C)c(O)c(C(C)(C)C)c2)cc(C(C)(C)C)c1O,outcome,[1],inactive
same,AC50,[2],15.7 µM (active)
same,outcome,[3],inactive
CNS(=O)(=O)C(F)(F)C(F)(F)C(F)(F)C(F)(F)C(F)(F)C(F)(F)C(F)(F)C(F)(F)F,outcome,[1],inactive
same,outcome,[2],inactive
same,outcome,[3],inactive
same,outcome,[4],inactive
same,outcome,[5],inactive
same,outcome,[6],inactive
CC(C)C(=O)OCc1ccccc1,outcome,[1],inactive
CC1=CC2C3C=CC(C3)C2C1C (configuration not stated),outcome,[1],inactive
same,outcome,[4],inactive
same,outcome,[5],inactive
same,outcome,[6],inactive
OCC(O)CC(F)(F)C(F)(F)C(F)(F)C(F)(F)C(F)(F)C(F)(F)C(F)(F)C(F)(F)F (configuration not stated),outcome,[1],inactive
same,outcome,[3],inactive
same,outcome,[7],inactive
same,outcome,[4],inactive
same,outcome,[5],inactive
same,outcome,[6],inactive
CCOC(=O)CC(=O)C(F)(F)C(F)(F)F,outcome,[1],inactive
same,outcome,[4],inactive
same,outcome,[5],inactive
same,outcome,[6],inactive
Cc1ccc(S(=O)(=O)C(I)I)cc1,outcome,[1],inactive
same,outcome,[2],inactive
same,outcome,[3],inactive
same,AC50,[4],5.63 µM (active)
same,AC50,[5],2.58 µM (active)
same,AC50,[6],1.43 µM (active)
O=C(O)C(F)(F)C(F)(F)C(F)(F)OC(F)(F)F,outcome,[8],inactive
same,outcome,[7],inactive
same,outcome,[4],inactive
same,outcome,[5],inactive
same,outcome,[6],inactive
same,outcome,[9],inactive
CCOCN(C(=O)CS(=O)(=O)O)c1c(C)cccc1CC,outcome,[8],inactive
same,outcome,[3],inactive
O=C=NCc1cccc(CN=C=O)c1,outcome,[1],inactive
same,outcome,[2],inactive
same,outcome,[3],inactive
same,outcome,[4],inactive
same,outcome,[5],inactive
same,outcome,[6],inactive
FC(F)(F)C(F)(F)C(F)(F)C(F)(F)C(F)(F)C(F)(F)C(F)(F)CCI,outcome,[1],inactive
same,outcome,[3],inactive
same,outcome,[7],inactive
same,outcome,[4],inactive
same,outcome,[5],inactive
same,outcome,[6],inactive
CCCCCCCCCCCCCC[P+](CCCC)(CCCC)CCCC,outcome,[1],inactive
same,outcome,[2],inactive
OCC(O)CC(F)(F)C(F)(F)C(F)(F)C(F)(F)F (configuration not stated),outcome,[1],inactive
same,outcome,[7],inactive
same,outcome,[4],inactive
same,outcome,[5],inactive
same,outcome,[6],inactive
same,outcome,[9],inactive
CCn1c2ccccc2c2ccccc21,outcome,[1],inactive
same,AC50,[2],13.3 µM (active)
same,outcome,[3],inactive
CCCCCCCCCc1ccc(OCCO)cc1,outcome,[1],inactive
same,outcome,[2],inactive
same,outcome,[3],inactive
CSc1ccc(Cl)cc1,outcome,[8],inactive
same,outcome,[3],inactive
O=c1[nH]cccc1O,outcome,[8],inactive
same,outcome,[3],inactive
O=C(Cl)c1ccc(Cl)cc1Cl,outcome,[8],inactive
same,outcome,[3],inactive
O=C(c1ccccc1)c1ccc(Cl)cc1,outcome,[1],inactive
same,AC50,[2],68.7 µM (active)
same,outcome,[3],inactive
O=C(Cl)C(F)(F)C(F)(F)C(F)(F)C(F)(F)C(F)(F)C(F)(F)F,outcome,[1],inactive
same,outcome,[2],inactive
same,outcome,[4],inactive
same,outcome,[5],inactive
same,outcome,[6],inactive
same,outcome,[9],inactive
Oc1ccc2c(c1)CCC2,outcome,[1],inactive
same,outcome,[2],inactive
same,outcome,[3],inactive
COC(F)(C(F)F)C(F)(F)F (configuration not stated),outcome,[8],inactive
same,outcome,[3],inactive
same,outcome,[4],inactive
same,outcome,[5],inactive
same,outcome,[6],inactive
same,outcome,[9],inactive
COCCC(=O)OC,outcome,[8],inactive
same,outcome,[3],inactive
CCN=C1C=CC(=C(c2ccc(N(CC)CC)cc2)c2ccc(N(CC)CC)cc2)c2ccccc21,outcome,[1],inactive
same,AC50,[7],3.62 µM (active) and 2.78 µM (active)
same,AC50,[4],1.99 µM (active) and 1.72 µM (active)
same,AC50,[5],2.22 µM (active) and 2.19 µM (active)
same,AC50,[6],1.03 µM (active) and 1.16 µM (active)
CC(C)OC=O,outcome,[1],inactive
same,outcome,[2],inactive
CCCCOC(=O)C(C)O (configuration not stated),outcome,[1],inactive
same,outcome,[2],inactive
same,outcome,[3],inactive
CCOC(C=C(C)CCC=C(C)C)OCC,outcome,[1],inactive
same,outcome,[2],inactive
same,AC50,[7],32.8 µM (active)
same,AC50,[4],3.97 µM (active)
same,AC50,[5],32.1 µM (active)
same,AC50,[6],30.4 µM (active)
NC(=O)C(F)(F)C(F)(F)C(F)(F)C(F)F,outcome,[1],inactive
same,outcome,[2],inactive
same,outcome,[3],inactive
same,outcome,[4],inactive
same,outcome,[5],inactive
same,outcome,[6],inactive
same,outcome,[9],inactive
CCN(CC)c1ccc2c(c1)Oc1cc(N(CC)CC)ccc1C21OC(=O)c2ccccc21,outcome,[8],inactive
same,outcome,[7],inactive
same,outcome,[4],inactive
same,AC50,[5],10 µM (active)
same,outcome,[6],inactive
OCCCCl,outcome,[1],inactive
same,outcome,[2],inactive
same,outcome,[3],inactive
NC(=O)C(F)(F)C(F)(F)C(F)(F)F,outcome,[8],inactive
same,outcome,[4],inactive
same,outcome,[5],inactive
same,outcome,[6],inactive
CCCCCCCC/C=C\CCCCCCCC(=O)OCC(O)CO (configuration not stated),outcome,[3],inactive
FC(F)(F)C(F)(F)C(F)(F)C(F)(F)C(F)(F)C(F)(F)CC[Si](Cl)(Cl)Cl,outcome,[2],inactive
same,outcome,[4],inactive
same,outcome,[5],inactive
same,outcome,[6],inactive
same,outcome,[9],inactive
CC(C)(C)c1cc(CCC(=O)NCCCCCCNC(=O)CCc2cc(C(C)(C)C)c(O)c(C(C)(C)C)c2)cc(C(C)(C)C)c1O,outcome,[7],inactive
same,outcome,[4],inactive
same,outcome,[5],inactive
same,outcome,[6],inactive
CCN(CC)c1ccc(C=O)cc1,outcome,[2],inactive
same,outcome,[3],inactive
same,outcome,[4],inactive
same,outcome,[5],inactive
same,outcome,[6],inactive
O=S(=O)(O)CCC(F)(F)C(F)(F)C(F)(F)C(F)(F)F,outcome,[3],inactive
same,outcome,[4],inactive
same,outcome,[5],inactive
same,outcome,[6],inactive
same,outcome,[9],inactive
O=C(O)CCC(F)(F)C(F)(F)C(F)(F)F,outcome,[2],inactive
same,outcome,[7],inactive
same,outcome,[4],inactive
same,outcome,[5],inactive
same,outcome,[6],inactive
CC(C)=CCCC(C)O (configuration not stated),outcome,[2],inactive
Oc1ccc(C2(c3ccc(O)c(C4CCCCC4)c3)CCCCC2)cc1C1CCCCC1,outcome,[3],inactive
O=C(F)C1(F)C(F)(F)C(F)(F)C(F)(F)C(F)(F)C1(F)F,outcome,[4],inactive
same,outcome,[5],inactive
same,outcome,[6],inactive
COc1ccccc1C=O,outcome,[2],inactive
same,outcome,[3],inactive
